# In all, about 2,900 compounds were measured (“NF-kB SEAP reporter activity, fold change vs agonist alone”: median about 0.99, highest 2% from about 2.6 on). The full list was thinned out, with the highest values kept by preference.
# Legend:
# [1] = test system: RAW-Dual; assay: NF-kB SEAP reporter activity, fold change vs agonist alone; higher = enhanced NF-kB activity
# Outline: (§1)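 Reporter activity is given as fold change relative to agonist-alone wells. To measure it, 50 nL of library stock was pin-tooled onto RAW-Dual macrophages (50,000 cells/well, DMEM, 384-well plates), a PRR agonist followed 1 h later, and cells stayed at 37 °C, 5% CO2. Twenty hours on, supernatant was assayed for IRF (QuantiLuc luminescence) and NF-κB (QuantiBlue, 620 nm absorbance), and wells under 70% of agonist-control IncuCyte confluency in both mask sets were marked cytotoxic.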
# [2] = test system: RAW-Dual; assay: NF-kB SEAP reporter activity, fold change vs agonist alone; cytotoxicity flag (confluency mask): not cytotoxic; higher = enhanced NF-kB activity
# Outline: as §1
# [3] = test system: RAW-Dual; assay: NF-kB SEAP reporter activity, fold change vs agonist alone; cytotoxicity flag (confluency mask): cytotoxic (confluency <70% of control); higher = enhanced NF-kB activity
# Outline: as §1
# [4] = library stock concentration (final ~1000-fold dilution): 10 mM, cytotoxicity flag (confluency mask): not cytotoxic, agonist: Imiquimod (TLR7) […]
# [5] = library stock concentration (final ~1000-fold dilution): 10 mM, cytotoxicity flag (confluency mask): not cytotoxic, agonist: MPLA (TLR4) […]
# [6] = agonist: ODN 1826 (TLR9) 0.5 ug/mL
# [7] = agonist: Pam2CSK4 (TLR2/6) 0.1 ug/mL
# [8] = agonist: Pam3CSK4 (TLR2/1) 0.1 ug/mL
# [9] = library stock concentration (final ~1000-fold dilution): 10 mM, cytotoxicity flag (confluency mask): cytotoxic (confluency <70% of control), agonist: Imiquimod (TLR7) […]
# [10] = library stock concentration (final ~1000-fold dilution): 10 mM, cytotoxicity flag (confluency mask): cytotoxic (confluency <70% of control), agonist: MPLA (TLR4) […]
smiles,measurement,setting,value
CCOC(=O)C(CCc1ccccc1)NC1CCc2ccccc2N(CC(=O)O)C1=O.Cl (stereo not drawn),NF-kB SEAP reporter activity,[1]; [4],0.99
same,NF-kB SEAP reporter activity,[1]; [5],0.958
CCOC(=O)C(CCc1ccccc1)NC1CCc2ccccc2N(CC(=O)O)C1=O.Cl (stereo not drawn) (library stock concentration (final ~1000-fold dilution): 10 mM),NF-kB SEAP reporter activity,[2]; agonist: LPS (TLR4) 0.1 ug/mL,0.997
same,NF-kB SEAP reporter activity,[2]; [6],0.98
same,NF-kB SEAP reporter activity,[2]; [7],1.03
same,NF-kB SEAP reporter activity,[2]; [8],0.994
COC(=O)Nc1nc2ccc(C(=O)c3cccs3)cc2[nH]1,NF-kB SEAP reporter activity,[1]; [9],2.68
same,NF-kB SEAP reporter activity,[1]; [10],2.1
CC(C(=O)O)c1ccc(C(=O)c2cccs2)cc1 (stereo not drawn) (library stock concentration (final ~1000-fold dilution): 10 mM),NF-kB SEAP reporter activity,[2]; agonist: LPS (TLR4) 0.1 ug/mL,1.19
same,NF-kB SEAP reporter activity,[2]; [6],0.999
same,NF-kB SEAP reporter activity,[2]; [7],1.06
same,NF-kB SEAP reporter activity,[2]; [8],1.07
CCCS(=O)c1ccc2nc(NC(=O)OC)[nH]c2c1 (stereo not drawn) (library stock concentration (final ~1000-fold dilution): 10 mM),NF-kB SEAP reporter activity,[2]; agonist: LPS (TLR4) 0.1 ug/mL,1.06
same,NF-kB SEAP reporter activity,[2]; [6],0.948
same,NF-kB SEAP reporter activity,[2]; [7],1.05
same,NF-kB SEAP reporter activity,[2]; [8],1.09
CC(C(=O)O)c1ccc(C(=O)c2cccs2)cc1 (stereo not drawn),NF-kB SEAP reporter activity,[1]; [4],0.601
same,NF-kB SEAP reporter activity,[1]; [5],0.825
CCCS(=O)c1ccc2nc(NC(=O)OC)[nH]c2c1 (stereo not drawn),NF-kB SEAP reporter activity,[1]; [4],1.04
same,NF-kB SEAP reporter activity,[1]; [5],0.808
COC(=O)Nc1nc2ccc(C(=O)c3cccs3)cc2[nH]1 (library stock concentration (final ~1000-fold dilution): 10 mM),NF-kB SEAP reporter activity,[3]; agonist: LPS (TLR4) 0.1 ug/mL,2.52
same,NF-kB SEAP reporter activity,[3]; [6],3.14
same,NF-kB SEAP reporter activity,[3]; [7],1.85
same,NF-kB SEAP reporter activity,[3]; [8],1.76
CCCS(=O)(=O)NC1CC(N(C)c2ncnc3[nH]ccc23)C1 (stereo not drawn),NF-kB SEAP reporter activity,[1]; [4],0.73
same,NF-kB SEAP reporter activity,[1]; [5],0.764
CCCS(=O)(=O)NC1CC(N(C)c2ncnc3[nH]ccc23)C1 (stereo not drawn) (library stock concentration (final ~1000-fold dilution): 10 mM),NF-kB SEAP reporter activity,[2]; agonist: LPS (TLR4) 0.1 ug/mL,0.584
same,NF-kB SEAP reporter activity,[2]; [6],0.746
same,NF-kB SEAP reporter activity,[2]; [7],0.786
same,NF-kB SEAP reporter activity,[2]; [8],0.875
Cl.O=C1c2cccc3c2C(CCC3)CN1C1CN2CCC1CC2 (stereo not drawn) (library stock concentration (final ~1000-fold dilution): 10 mM water),NF-kB SEAP reporter activity,[2]; agonist: LPS (TLR4) 0.1 ug/mL,0.985
same,NF-kB SEAP reporter activity,[2]; [6],0.593
same,NF-kB SEAP reporter activity,[2]; [7],0.966
same,NF-kB SEAP reporter activity,[2]; [8],0.917
Cl.O=C1c2cccc3c2C(CCC3)CN1C1CN2CCC1CC2 (stereo not drawn),NF-kB SEAP reporter activity,"[1]; library stock concentration (final ~1000-fold dilution): 10 mM water, cytotoxicity flag (confluency mask): not cytotoxic, agonist: Imiquimod (TLR7) […]",0.577
same,NF-kB SEAP reporter activity,"[1]; library stock concentration (final ~1000-fold dilution): 10 mM water, cytotoxicity flag (confluency mask): not cytotoxic, agonist: MPLA (TLR4) […]",0.711
CCN(CC)CCNC(=O)c1c(C)[nH]c(/C=C2\C(=O)Nc3ccc(F)cc32)c1C.O=C(O)CC(O)C(=O)O (library stock concentration (final ~1000-fold dilution): 10 mM),NF-kB SEAP reporter activity,[2]; agonist: LPS (TLR4) 0.1 ug/mL,0.295
same,NF-kB SEAP reporter activity,[2]; [6],0.21
same,NF-kB SEAP reporter activity,[2]; [7],0.27
same,NF-kB SEAP reporter activity,[2]; [8],0.317
CCN(CC)CCNC(=O)c1c(C)[nH]c(/C=C2\C(=O)Nc3ccc(F)cc32)c1C.O=C(O)CC(O)C(=O)O,NF-kB SEAP reporter activity,[1]; [4],0.892
same,NF-kB SEAP reporter activity,[1]; [5],0.292
Cc1nn(CC(F)(F)F)cc1Nc1ncc(Br)c(NCc2ccc(S(N)(=O)=O)cc2)n1 (library stock concentration (final ~1000-fold dilution): 10 mM),NF-kB SEAP reporter activity,[2]; agonist: LPS (TLR4) 0.1 ug/mL,0.744
same,NF-kB SEAP reporter activity,[2]; [6],1.28
same,NF-kB SEAP reporter activity,[2]; [7],1.17
same,NF-kB SEAP reporter activity,[2]; [8],1.54
Cc1nn(CC(F)(F)F)cc1Nc1ncc(Br)c(NCc2ccc(S(N)(=O)=O)cc2)n1,NF-kB SEAP reporter activity,[1]; [4],1.38
same,NF-kB SEAP reporter activity,[1]; [5],1.33
CSCC(N)C(=O)O (stereo not drawn),NF-kB SEAP reporter activity,[1]; [4],0.816
same,NF-kB SEAP reporter activity,[1]; [5],0.97
Nc1ccc(F)cc1NC(=O)c1ccc(CNC(=O)/C=C/c2cccnc2)cc1,NF-kB SEAP reporter activity,[1]; [4],1.65
same,NF-kB SEAP reporter activity,[1]; [5],1.89
CSCC(N)C(=O)O (stereo not drawn) (library stock concentration (final ~1000-fold dilution): 10 mM),NF-kB SEAP reporter activity,[2]; agonist: LPS (TLR4) 0.1 ug/mL,1.3
same,NF-kB SEAP reporter activity,[2]; [6],1.03
same,NF-kB SEAP reporter activity,[2]; [7],1.12
same,NF-kB SEAP reporter activity,[2]; [8],1.08
O=C(/C=C/c1cccnc1)c1ccncc1,NF-kB SEAP reporter activity,[1]; [4],0.871
same,NF-kB SEAP reporter activity,[1]; [5],0.953
COC1(c2sc3c(N4CCOCC4)nc(-c4cnc(N)nc4)nc3c2C)COC1 (library stock concentration (final ~1000-fold dilution): 10 mM),NF-kB SEAP reporter activity,[2]; agonist: LPS (TLR4) 0.1 ug/mL,1.46
same,NF-kB SEAP reporter activity,[2]; [6],0.707
same,NF-kB SEAP reporter activity,[2]; [7],0.459
same,NF-kB SEAP reporter activity,[2]; [8],0.608
COc1ccc(-c2nc(N3CCOCC3)c3sc(CN(C)c4ncc(C(=O)NO)cn4)cc3n2)cn1,NF-kB SEAP reporter activity,[1]; [9],2.88
same,NF-kB SEAP reporter activity,[1]; [10],2.66
COc1ccc(C2OCC3C(c4cc(OC)c(OC)c(OC)c4)OCC23)cc1OC (stereo not drawn) (library stock concentration (final ~1000-fold dilution): 10 mM),NF-kB SEAP reporter activity,[2]; agonist: LPS (TLR4) 0.1 ug/mL,1.2
same,NF-kB SEAP reporter activity,[2]; [6],1
same,NF-kB SEAP reporter activity,[2]; [7],1.01
same,NF-kB SEAP reporter activity,[2]; [8],1.71
Nc1ccc(F)cc1NC(=O)c1ccc(CNC(=O)/C=C/c2cccnc2)cc1 (library stock concentration (final ~1000-fold dilution): 10 mM),NF-kB SEAP reporter activity,[2]; agonist: LPS (TLR4) 0.1 ug/mL,3.7
same,NF-kB SEAP reporter activity,[2]; [6],3.18
same,NF-kB SEAP reporter activity,[2]; [7],0.749
same,NF-kB SEAP reporter activity,[2]; [8],1.53
COc1ccc(C2OCC3C(c4cc(OC)c(OC)c(OC)c4)OCC23)cc1OC (stereo not drawn),NF-kB SEAP reporter activity,[1]; [4],0.813
same,NF-kB SEAP reporter activity,[1]; [5],1.03
O=C1c2cccc3c2C(CCC3)CN1C1CN2CCC1CC2 (stereo not drawn) (library stock concentration (final ~1000-fold dilution): 10 mM),NF-kB SEAP reporter activity,[2]; agonist: LPS (TLR4) 0.1 ug/mL,1.5
same,NF-kB SEAP reporter activity,[2]; [6],0.937
same,NF-kB SEAP reporter activity,[2]; [7],0.587
same,NF-kB SEAP reporter activity,[2]; [8],0.339
COc1ccc(-c2nc(N3CCOCC3)c3sc(CN(C)c4ncc(C(=O)NO)cn4)cc3n2)cn1 (library stock concentration (final ~1000-fold dilution): 10 mM),NF-kB SEAP reporter activity,[3]; agonist: LPS (TLR4) 0.1 ug/mL,4.34
same,NF-kB SEAP reporter activity,[3]; [6],2.1
same,NF-kB SEAP reporter activity,[3]; [7],1.3
same,NF-kB SEAP reporter activity,[3]; [8],1.6
Cc1c(CN2CCN(C(=O)C(C)O)CC2)sc2c(N3CCOCC3)nc(-c3cnc(N)nc3)nc12 (stereo not drawn),NF-kB SEAP reporter activity,[1]; [4],1
same,NF-kB SEAP reporter activity,[1]; [5],1.08
Cc1c(CN2CCN(C(=O)C(C)O)CC2)sc2c(N3CCOCC3)nc(-c3cnc(N)nc3)nc12 (stereo not drawn) (library stock concentration (final ~1000-fold dilution): 10 mM),NF-kB SEAP reporter activity,[2]; agonist: LPS (TLR4) 0.1 ug/mL,1.32
same,NF-kB SEAP reporter activity,[2]; [6],0.763
same,NF-kB SEAP reporter activity,[2]; [7],0.412
same,NF-kB SEAP reporter activity,[2]; [8],0.661
O=C(/C=C/c1cccnc1)c1ccncc1 (library stock concentration (final ~1000-fold dilution): 10 mM),NF-kB SEAP reporter activity,[2]; agonist: LPS (TLR4) 0.1 ug/mL,1.03
same,NF-kB SEAP reporter activity,[2]; [6],0.938
same,NF-kB SEAP reporter activity,[2]; [7],1.21
same,NF-kB SEAP reporter activity,[2]; [8],1.05
O=C(/C=C/c1cccnc1)NCCCCC1CCN(C(=O)c2ccccc2)CC1 (library stock concentration (final ~1000-fold dilution): 10 mM),NF-kB SEAP reporter activity,[2]; agonist: LPS (TLR4) 0.1 ug/mL,0.56
same,NF-kB SEAP reporter activity,[2]; [6],1.07
same,NF-kB SEAP reporter activity,[2]; [7],0.67
same,NF-kB SEAP reporter activity,[2]; [8],0.537
O=C1c2cccc3c2C(CCC3)CN1C1CN2CCC1CC2 (stereo not drawn),NF-kB SEAP reporter activity,[1]; [4],0.886
same,NF-kB SEAP reporter activity,[1]; [5],1.17
O=C(/C=C/c1cccnc1)NCCCCC1CCN(C(=O)c2ccccc2)CC1,NF-kB SEAP reporter activity,[1]; [4],1.06
same,NF-kB SEAP reporter activity,[1]; [5],0.719
COC1(c2sc3c(N4CCOCC4)nc(-c4cnc(N)nc4)nc3c2C)COC1,NF-kB SEAP reporter activity,[1]; [4],0.913
same,NF-kB SEAP reporter activity,[1]; [5],1.05
CC(C)(CNC(=O)c1cccc(-c2noc(C(F)(F)F)n2)c1)c1coc(-c2ccccc2)n1,NF-kB SEAP reporter activity,[1]; [4],0.959
same,NF-kB SEAP reporter activity,[1]; [5],1.09
CC(C)(CNC(=O)c1cccc(-c2noc(C(F)(F)F)n2)c1)c1coc(-c2ccccc2)n1 (library stock concentration (final ~1000-fold dilution): 10 mM),NF-kB SEAP reporter activity,[2]; agonist: LPS (TLR4) 0.1 ug/mL,1.03
same,NF-kB SEAP reporter activity,[2]; [6],1.03
same,NF-kB SEAP reporter activity,[2]; [7],0.625
same,NF-kB SEAP reporter activity,[2]; [8],0.745

# Source: the supplement of paper PMC10037445
